Unmarked numbers belong to inactive results. Active and inactive are the calls of the source.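 How the source made its calls, unless noted: active means viability loss from added drug above about 55%, and viability with drug at most 40%, in both replicates (limit read from the data, passing the limit was not always enough); inconclusive means both conditions met in only one replicate; inactive means neither replicate meets both conditions.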
assay: H69AR cell proliferation blockers – human, duplicate replicates, primary screen (AID 580;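 active means viability at or under a set limit in both replicates, limit being median viability minus 3 SD, cut at about 48% in these data, passing the limit was not always enough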;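 further: 100% = mean luminescence of untreated wells and 0% = no signal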); conditions: H69AR lung tumor cells viability, ATP luminescence, 72 h; at 10 µM; active compounds read low

In order of rising viability:
1. COc1ccc2nc3oc(C(=O)NC4CCN(Cc5ccccc5)CC4)cc3cc2c1  82.6%
2. Cc1ccc(C(=O)N2CCCC(c3nc4c(nnn4Cc4ccccc4)c(=O)[nH]3)C2)cc1 (stereo not given)  83.4%
3. COCCOC(=O)c1[nH]c2c(c1C)C(=O)CC(c1ccc(N(C)C)cc1)C2 (stereo not given)  83.5%
4. CCN1CCN(C(=O)c2ccc3c(=O)n(C4CCCC4)c(=S)[nH]c3c2)CC1  84.7%
5. CCOC(=O)c1ccccc1NC(=O)N1CCn2c(C)ccc2C1CC (stereo not given)  84.8%
6. C=CCn1c(Cc2cccs2)nnc1SCC(=O)Nc1ccc(OC)c(OC)c1  85.3%
7. CCOC(=O)CC1=C(C(=O)OCC)C(c2ccc(C)o2)C(C#N)=C(N)O1 (stereo not given)  85.6%
8. O=S(=O)(c1cccc2nsnc12)N1CCN(c2ncccn2)CC1  86.9%
9. COc1ccc2[nH]c(=O)c(CN(C(=O)c3cccnc3)c3ccccc3OC)cc2c1  89.1%
10. O=C(NC1CCS(=O)(=O)C1)N1CCCCC1 (stereo not given)  89.6%
11. O=C(CNC(=O)c1ccccc1C(=O)O)c1ccccc1  90%
12. Cn1c(=O)c(-c2ccccc2)nn2c3ccccc3nc12  90.8%
13. Cc1ccccc1C(=O)Nc1c(C(=O)N2CCCC2)cnn1-c1ccccc1  91.9%
14. Cc1ccc(F)cc1NC(=O)Cc1nn(C)c(=O)c2ccccc12  93.4%
15. CCOc1ncccc1C(=O)OCC(=O)Nc1ncc(C(F)(F)F)cc1Cl  93.8%
16. COc1ccc(S(=O)(=O)N2CCOCC2)cc1C(=O)Nc1cc(C)on1  93.9%
17. CCCS(=O)(=O)Nc1c(C(=O)O)[nH]c2ccccc12  94.5%
18. O=C(CSc1ncn[nH]1)c1ccco1  94.7%
19. COc1ccc(S(=O)(=O)N(C)c2ccc(C(=O)N3CCOCC3)cc2)cc1  95.2%
20. CC1(C)Cc2c(sc3ncnc(N)c23)CO1  95.6%
21. Cn1nnnc1SCC(=O)NCc1ccco1  95.8%
22. CC(C)(C)c1cc(C(=S)N2CCN(CCO)CC2)cc(C(C)(C)C)c1O  96.2%
23. CC1(C)C(=O)Nc2ccccc2N1C(=O)COC(=O)Cn1cnc2ccccc2c1=O  96.3%
24. CCOC(=O)Nc1sc(=S)n(C)c1C  98%
25. C=CCc1cc(OC)ccc1OCC(O)CN1CCN(c2ccc(OC)cc2)CC1 (stereo not given)  99.6%
26. O=C(O)c1[nH]nc2c1COc1ccccc1-2  100%
27. Cc1ccc(S(=O)(=O)N2CCN(C(=O)CN3C(=O)NC4(CCOc5ccccc54)C3=O)CC2)cc1 (stereo not given)  101%
28. COC(=O)c1ccccc1NC(=O)C1CC(=O)N(c2ccccc2)C1 (stereo not given)  102%
29. COc1ccc(NC(=O)CCCN2C(=O)C3C4C=CC(C4)C3C2=O)c(OC)c1 (stereo not given)  102%
30. Cc1cccc(NC(=O)Cn2c(=O)n(C)c3ccccc32)c1  102%
31. CCNC(=O)CC(=O)Nc1ccccc1C(=O)O  103%
32. Cn1c(SCC(N)=O)nnc1C1CCN(S(=O)(=O)c2ccccc2C(F)(F)F)CC1  104%
33. O=C(Nc1nnc(COc2ccc(F)cc2)s1)c1cccs1  106%
34. CC(C)(C)n1nnnc1CN1CCC(NC(=O)NC2CCCCC2)CC1  106%
35. CC(=O)Nc1ccc(S(=O)(=O)Nc2nc3n(n2)C(c2ccccc2)CC(=O)N3)cc1 (stereo not given)  107%
36. O=C(Cn1ccc2ccccc2c1=O)Nc1ccc2c(c1)OCO2  107%
37. O=C(C1CCN(S(=O)(=O)Cc2ccccc2)CC1)N1CCN(c2ncccn2)CC1  112%

For `O=C(Nc1ccc(Cl)cc1C(=O)Nc1ccncc1)c1ccco1`, the viability was 41.3% (active).
For `COc1cccc(-c2nnc3sc(-c4ccc(C)cc4)nn23)c1`, the viability was 17.3% (active).
For `COc1cccc(NC(=O)NC2(C(F)(F)F)Oc3ccccc3O2)c1`, the viability was 30.7% (active).

assay: MRP1 drug-resistance reversers in H69AR cells – cell-based, doxorubicin co-treatment, pilot screen (AID 601); conditions: H69AR cells + 2 uM doxorubicin, CellTiter-Glo, 72 h; at 10 µM; active compounds read high

In order of rising differential viability (reversal):
1. COc1cccc(-c2nnc3sc(-c4ccc(C)cc4)nn23)c1  -61.5%
2. COCCOC(=O)c1[nH]c2c(c1C)C(=O)CC(c1ccc(N(C)C)cc1)C2 (stereo not given)  -20.9%
3. O=C(Nc1ccc(Cl)cc1C(=O)Nc1ccncc1)c1ccco1  -19.2%
4. COc1cccc(NC(=O)NC2(C(F)(F)F)Oc3ccccc3O2)c1  -17.4%
5. CCCS(=O)(=O)Nc1c(C(=O)O)[nH]c2ccccc12  -11.1%
6. O=S(=O)(c1cccc2nsnc12)N1CCN(c2ncccn2)CC1  -7.98%
7. C=CCn1c(Cc2cccs2)nnc1SCC(=O)Nc1ccc(OC)c(OC)c1  -5.02%
8. C=CCc1cc(OC)ccc1OCC(O)CN1CCN(c2ccc(OC)cc2)CC1 (stereo not given)  -4.29%
9. O=C(CSc1ncn[nH]1)c1ccco1  -3.81%
10. COc1ccc2[nH]c(=O)c(CN(C(=O)c3cccnc3)c3ccccc3OC)cc2c1  -2.19%
11. Cn1c(=O)c(-c2ccccc2)nn2c3ccccc3nc12  -0.73%
12. CCOc1ncccc1C(=O)OCC(=O)Nc1ncc(C(F)(F)F)cc1Cl  -0.51%
13. O=C(NC1CCS(=O)(=O)C1)N1CCCCC1 (stereo not given)  1.27%
14. Cc1ccc(S(=O)(=O)N2CCN(C(=O)CN3C(=O)NC4(CCOc5ccccc54)C3=O)CC2)cc1 (stereo not given)  1.57%
15. CCOC(=O)c1ccccc1NC(=O)N1CCn2c(C)ccc2C1CC (stereo not given)  1.62%
16. COc1ccc2nc3oc(C(=O)NC4CCN(Cc5ccccc5)CC4)cc3cc2c1  1.69%
17. CC1(C)C(=O)Nc2ccccc2N1C(=O)COC(=O)Cn1cnc2ccccc2c1=O  1.74%
18. CCOC(=O)Nc1sc(=S)n(C)c1C  3.1%
19. COc1ccc(S(=O)(=O)N(C)c2ccc(C(=O)N3CCOCC3)cc2)cc1  3.61%
20. COc1ccc(NC(=O)CCCN2C(=O)C3C4C=CC(C4)C3C2=O)c(OC)c1 (stereo not given)  5.03%
21. CCNC(=O)CC(=O)Nc1ccccc1C(=O)O  5.93%
22. CC(=O)Nc1ccc(S(=O)(=O)Nc2nc3n(n2)C(c2ccccc2)CC(=O)N3)cc1 (stereo not given)  6.67%
23. O=C(O)c1[nH]nc2c1COc1ccccc1-2  7.14%
24. O=C(CNC(=O)c1ccccc1C(=O)O)c1ccccc1  7.15%
25. Cn1c(SCC(N)=O)nnc1C1CCN(S(=O)(=O)c2ccccc2C(F)(F)F)CC1  7.31%
26. COc1ccc(S(=O)(=O)N2CCOCC2)cc1C(=O)Nc1cc(C)on1  8.07%
27. CCOC(=O)CC1=C(C(=O)OCC)C(c2ccc(C)o2)C(C#N)=C(N)O1 (stereo not given)  8.26%
28. CC1(C)Cc2c(sc3ncnc(N)c23)CO1  8.37%
29. Cc1cccc(NC(=O)Cn2c(=O)n(C)c3ccccc32)c1  9.13%
30. Cn1nnnc1SCC(=O)NCc1ccco1  9.46%
31. CCN1CCN(C(=O)c2ccc3c(=O)n(C4CCCC4)c(=S)[nH]c3c2)CC1  9.82%
32. Cc1ccccc1C(=O)Nc1c(C(=O)N2CCCC2)cnn1-c1ccccc1  9.86%
33. O=C(Cn1ccc2ccccc2c1=O)Nc1ccc2c(c1)OCO2  14.8%
34. CC(C)(C)n1nnnc1CN1CCC(NC(=O)NC2CCCCC2)CC1  15.1%
35. Cc1ccc(F)cc1NC(=O)Cc1nn(C)c(=O)c2ccccc12  15.8%
36. CC(C)(C)c1cc(C(=S)N2CCN(CCO)CC2)cc(C(C)(C)C)c1O  17.4%
37. COC(=O)c1ccccc1NC(=O)C1CC(=O)N(c2ccccc2)C1 (stereo not given)  20.8%
38. O=C(Nc1nnc(COc2ccc(F)cc2)s1)c1cccs1  21.3%
39. O=C(C1CCN(S(=O)(=O)Cc2ccccc2)CC1)N1CCN(c2ncccn2)CC1  22.3%
40. Cc1ccc(C(=O)N2CCCC(c3nc4c(nnn4Cc4ccccc4)c(=O)[nH]3)C2)cc1 (stereo not given)  24.5%
